# Screens deposited in PubChem BioAssay by National Center for Advancing Translational Sciences (NCATS).
# The sample as a whole holds a higher share of hits than the screen did.
# LmPK inh: qHTS Assay for Inhibitors of Leishmania Mexicana Pyruvate Kinase (LmPK) | Q27686 | purified LmPK, Kinase-Glo ATP luminescence, 1 h | Potency, µM (highest dose often 57.5 µM), inactives show top-dose activity change, negative = inhibition, actives largely listed as inhibitors | actives 0.37% (n = 290,000); note: potency is the fitted concentration of half-maximal effect; % is set by controls: 0 for no effect and ±100 for the full control effect
#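 In 50 mM imidazole pH 7.2 with 7 mM MgCl2, LmPK (0.1 nM) turned over PEP (0.5 mM) and ADP (0.1 mM) for 1 h at room temperature. Luciferase read-out of ATP.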
# TbPYK inhibitor: qHTS of Trypanosoma Brucei Inhibitors. TbPYK enzyme, Kinase-Glo Plus ATP luminescence, 45 min. Potency, µM (series often up to 76.8 µM), without a hit: at the top dose activity, negative = inhibition, most hits filed as inhibitors. actives 0.12% (n = 410,000); note: potency is the fitted concentration of half-maximal effect; % is set by controls: 0 for no effect and ±100 for the full control effect; nearly all actives have a fitted effect of over 50% in size
#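 Activity of T. brucei pyruvate kinase was followed by Kinase-Glo Plus luminescence after the enzyme reacted 45 min at room temperature with 130 uM ADP (final) and substrate. Test compounds were added before ADP at multiple concentrations.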
# Giardia FBPA inh-1: qHTS Assay for Inhibitors of Fructose-1,6-bisphosphate Aldolase from Giardia Lamblia. AID 2451, 2010. Potency, µM (series often up to 59.6 µM), for inactives: at the highest dose activity, negative = inhibition, usual class: inhibitors. purified Giardia FBPA. actives 0.71% (n = 290,000); note: potency is the fitted concentration of half-maximal effect; % is set by controls: 0 for no effect and ±100 for the full control effect; nearly all actives have a fitted effect of over 55% in size
# Target sequence (A8B2U2 whole entry, looked up): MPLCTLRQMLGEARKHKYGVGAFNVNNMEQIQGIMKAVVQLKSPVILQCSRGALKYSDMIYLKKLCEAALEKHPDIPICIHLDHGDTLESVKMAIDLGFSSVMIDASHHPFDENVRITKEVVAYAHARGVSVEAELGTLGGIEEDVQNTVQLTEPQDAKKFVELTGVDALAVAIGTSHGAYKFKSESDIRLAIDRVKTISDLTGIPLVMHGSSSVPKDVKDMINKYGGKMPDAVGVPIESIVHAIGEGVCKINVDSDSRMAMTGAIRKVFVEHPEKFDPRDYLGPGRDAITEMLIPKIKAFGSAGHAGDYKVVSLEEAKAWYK
#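 40 nM FBPA preincubated 10 min at RT with compound (up to 57.5 uM final), then substrate plus GAPDH/TPI/NAD/arsenate coupling and diaphorase/resazurin added. Fluorescence read after 20 min at RT, 525/598 nm.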
# RE007 growth inh: qHTS Assay for Inhibitors of the HIV-1 protein Vpr; S. pombe RE007 Vpr strain, BacTiter-Glo ATP luminescence, 24 h; Potency, µM (highest dose often 92.2 µM), for inactives: at the highest dose activity change, negative = less growth, most hits filed as inhibitors; actives 0.21% (n = 360,000); AID 651644, 2012; active = well fitted falling curve with a large enough effect; inconclusive = small, poorly fitted or top-dose-only effect; inactive = no such curve, though single readings can be large or run the other way; note: potency is the fitted concentration of half-maximal effect; % is set by controls: 0 for no effect and ±100 for the full control effect; nearly all actives have a fitted effect of over 50% in size
#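 Fission yeast RE007 carrying one integrated HIV-1 vpr copy, seeded at OD 0.01 in PMG+AL medium with 23 nL pinned compound. Grown 24 h at 30 degrees; viability read by BacTiter-Glo luminescence after 5 min.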
# CHX counter: Cycloheximide Counterscreen for Small Molecule Inhibitors of Shiga Toxin. actives 12% (n = 300,000). AID 2314, 2010. max response, %. cell reporter, cycloheximide protein synthesis inhibition counterscreen; in the data active = max response mostly above about 13%, no sharp cut-off; inactive = mostly below about 14%; note: read at 38.3 µM for the half of the compounds with a filed dose; 0% is about no effect
# Shiga inhibitor: A qHTS for Small Molecule Inhibitors of Shiga Toxin; Vero cells, Shiga toxin protein synthesis inhibition reporter; actives 9.2% (n = 290,000); AID 2315, 2010; inhibition, % at 38.7 µM; in the data active = inhibition mostly above about 28%, no sharp cut-off; inactive = mostly below about 43%; note: 0% is about no effect
# Giardia growth: qHTS Assay for Inhibitors of Fructose-1,6-bisphosphate Aldolase from Giardia Lamblia: Giardia lamblia growth inhibition. shares compounds with Giardia FBPA inh-1. Giardia lamblia trophozoite growth inhibition. Potency, µM (highest dose often 57.5 µM), inactives show top-dose activity change, negative = inhibition, usual class: inhibitors. actives 5% (n = 1,500). AID 2785, 2010;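 note: potency is the fitted concentration of half-maximal effect; trophozoites exposed to compound for 48 h at 37 °C; % is set by controls: 0 for no effect and ±100 for the full control effect; nearly all actives have a fitted effect of over 70% in size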
# Mammalian tox: qHTS Assay for Inhibitors of Fructose-1,6-bisphosphate Aldolase from Giardia Lamblia: Mammalian cellular toxicity. shares compounds with Giardia FBPA inh-1. mammalian cell viability counter-screen, qHTS. Potency, µM (highest dose often 57.5 µM), for inactives: top-dose viability change, negative = toxicity, usual class: inhibitors. actives 4% (n = 1,500). AID 2786, 2010;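 note: Chinese hamster ovary cells used as mammalian cytotoxicity surrogate; viability measured as cellular ATP by luminescence; potency is the fitted concentration of half-maximal effect; compound exposure lasted 48 h before reading; % is set by controls: 0 for no effect and ±100 for the full control effect; nearly all actives have a fitted effect of over 60% in size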
# Giardia FBPA inh-2: qHTS Assay for Inhibitors of Fructose-1,6-bisphosphate Aldolase from Giardia Lamblia: Primary screen confirmation. shares compounds with Giardia FBPA inh-1. purified Giardia aldolase enzyme activity, qHTS. Potency, µM (doses to about 57.5 µM), for the others: at the highest dose activity change, negative = inhibition, usual class: inhibitors. actives 5% (n = 1,500). AID 2787, 2010; note: potency is the fitted concentration of half-maximal effect; % is set by controls: 0 for no effect and ±100 for the full control effect; nearly all actives have a fitted effect of over 45% in size
# Rabbit aldolase: qHTS Assay for Inhibitors of Fructose-1,6-bisphosphate Aldolase from Giardia Lamblia: Rabbit FBPA Selectivity; Potency, µM (doses to about 57.5 µM), inactives show at the top dose activity, negative = inhibition, actives largely listed as inhibitors; Rabbit muscle FBPA enzyme inhibition, selectivity counter-screen; actives 4% (n = 1,500); shares compounds with Giardia FBPA inh-1; note: potency is the fitted concentration of half-maximal effect; % is set by controls: 0 for no effect and ±100 for the full control effect; nearly all actives have a fitted effect of over 60% in size
# Target sequence (P00883 whole entry, looked up): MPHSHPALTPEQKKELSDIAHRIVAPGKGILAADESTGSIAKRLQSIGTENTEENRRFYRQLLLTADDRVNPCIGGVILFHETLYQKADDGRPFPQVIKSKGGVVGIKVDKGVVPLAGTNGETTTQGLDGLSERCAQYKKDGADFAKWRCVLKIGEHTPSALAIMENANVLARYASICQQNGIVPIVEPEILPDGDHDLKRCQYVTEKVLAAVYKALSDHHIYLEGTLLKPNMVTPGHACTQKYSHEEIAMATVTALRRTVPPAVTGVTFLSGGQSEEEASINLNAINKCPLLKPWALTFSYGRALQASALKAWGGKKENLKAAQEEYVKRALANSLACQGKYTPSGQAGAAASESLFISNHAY
# GAPDH coupling: qHTS Assay for Inhibitors of Fructose-1,6-bisphosphate Aldolase from Giardia Lamblia: Coupling assay counterscreen confirmation; GAPDH coupling enzyme counterscreen, biochemical, qHTS; Potency, µM (doses to about 57.5 µM), for inactives: at the top dose activity change, negative = inhibition, actives largely listed as inhibitors; shares compounds with Giardia FBPA inh-1; actives 6% (n = 1,500); note: potency is the fitted concentration of half-maximal effect; % is set by controls: 0 for no effect and ±100 for the full control effect; nearly all actives have a fitted effect of over 55% in size
# Numbers without * were called inactive; ? = inconclusive; · = no result given; [ ] = remark or other dose. Unless noted, calls come from the whole dose curve; as a rule, active = well fitted curve in the direction sought with a large enough effect; inconclusive = small, poorly fitted or top-dose-only effect, or another doubt; inactive = no such curve, though single readings can be large; an effect the other way counts as inactive or inconclusive.
SMILES,LmPK inh,TbPYK inhibitor,Giardia FBPA inh-1,RE007 growth inh,CHX counter,Shiga inhibitor,Giardia growth,Mammalian tox,Giardia FBPA inh-2,Rabbit aldolase,GAPDH coupling
O=C(CNCC1CCCO1)NCc1ccco1 (stereo not given),-3%,1%,16µM*,7%,2,-1,?,4%,2%,8%,7%
N/C(=N\NC(=O)Nc1ccccc1)c1ccccn1,-1%,0%,20µM*,-3%,45*,57*,-10%[10.4 µM],-1%,-7%,5%,-1%
O=c1ccc2cc3c([nH]c4ccc(Br)cc43)oc-2c1O,-8%,·,14µM*,·,0,-20,20%[10.4 µM],7%,10µM*,8.9µM*,10µM*
NS(=O)(=O)c1ccc(NC(=S)NC2CCCCC2)cc1,-3%,?,10µM*,-7%,6,26,-2%[38.3 µM],?,40µM*,?,40µM*
COCc1cc(=O)[nH]c(=S)[nH]1,-2%,-7%,4.5µM*,23%,-2,-9,?,-4%,5%,1%,13%
O=C(Nc1ccc(N2CCOCC2)c(Cl)c1)c1ccc(Cl)cc1,0%,-2%,16µM*,0%,32*,52*,?,-1%,?,?,?
O=C(NCc1ccco1)c1ccc2c(c1)N(Cc1ccc(Cl)cc1)C(=O)c1ccccc1S2(=O)=O,·,3%,·,·,·,·,·,·,·,·,·
O=C(O)c1cc2ncc(CCO)cn2n1,0%,-3%,16µM*,5%,-1,-2,-16%,-2%,8%,5%,5%
COc1ccc(Cl)cc1N=Nc1ncc[nH]1,·,·,-6%,·,·,·,·,·,·,·,·
C/C(CCC1CC(C)(C)OC1=O)=N\NC(N)=S (stereo not given),-5%,7%,18µM*,-25%,-2,6,43%,-12%,7%,4%,6%
CCN(c1ccccc1)S(=O)(=O)c1ccc(C(=O)Nc2nnc(CSC)o2)cc1,-6%,-17%,16µM*,3%,-5,-10,5%[10.4 µM],-3%,5%,18%,13%
O=C(Nc1ccc(Cl)c(S(=O)(=O)N2CCOCC2)c1)c1cn2ccccc2n1,2%,0%,4%,-6%,-3,14,·,·,·,·,·
CC(/C=N/NC(=O)c1ccccn1)=C\c1ccco1,25µM*,-5%,20µM*,-16%,33*,94*,?,25µM*,?,-25%,?
Cc1cc(NC(=O)CSc2nnc(C3COc4ccccc4O3)n2N)no1 (stereo not given),8%,-28%,20µM*,1%,0,9,-25%,17%,-6%,3%,-1%
CN(C)c1ccc(CNC(=O)C2CCCN(S(=O)(=O)c3ccc4c(ccn4C)c3)C2)cc1 (stereo not given),·,-3%,·,·,·,·,·,·,·,·,·
COc1ccc(CNc2ncncc2-c2ccc(N(C)C)cc2)c(OC)c1,·,·,-19%,·,·,·,·,·,·,·,·
COc1ccc(Br)cc1CN(C)CC(=O)NCc1ccc(F)cc1,-8%,-3%,14µM*,-1%,-5,1,-15%[10.4 µM],-4%,2%,1%,14%
COc1ccccc1CNC(=O)CCCCn1c(=O)c2ccccc2n(Cc2ccccc2C)c1=O,·,-10%,·,·,·,·,·,·,·,·,·
O=C(Nc1ccccc1C(=O)O)c1ccccc1,9%,4%,-1%,2%,2,-7,·,·,·,·,·
COc1ccc(CNC(=O)CCCSc2ccccc2)cc1,6%,-2%,1%,7%,-4,-5,·,·,·,·,·
Cc1ccc(NS(=O)(=O)c2cc(-c3cc(C)no3)ccc2C(C)C)nc1,-3%,-4%,20µM*,-4%,11,-1,-4%,9%,?,?,?
COC/C=C/C1=CC2=CC(=O)C(C)(OC(=O)c3cnc4ccccc4n3)C(=O)C2=CN1Cc1ccccc1 (stereo not given),-3%[11.5 µM],3%,2.2µM*,-8%,-3,3,-20%[38.3 µM],-8%,?,?,25µM*
CCOC(=O)/C=C/CCC/C=C/C(=O)c1ccccc1,·,·,0%,·,·,·,·,·,·,·,·
CC(C)CCNC(=O)C(C)N(Cc1ccc(F)cc1)C(=O)c1ccc(CN2CCCCC2)o1 (stereo not given),0%,3%,3%,0%,2,-3,·,·,·,·,·
COCOc1ccccc1C(=O)/C=C/c1ccccc1,·,·,-10%,·,·,·,·,·,·,·,·
Cc1ccc(C)n1-c1nc(=S)[nH][nH]1,14%,?,18µM*,-6%,-3,-11,-3%[10.4 µM],-8%,2%,-22%,-21%
CC(C)(C)OC(=O)N1CCC(c2c(C(=O)NC3CCN(Cc4ccccc4)CC3)cnn2-c2ccc(F)cc2F)CC1,·,2%[15.4 µM],·,·,·,·,·,·,·,·,·
c1cc2c(cc1-c1csc(NNC3=NCCCCC3)n1)OCCO2,-25%,-29%,14µM*,?,37*,55*,-9%[10.4 µM],-23%,4%,4%,23%
CN1C(=O)NC(=O)/C(=C\c2ccc([N+](=O)[O-])o2)C1=O,-26%,?,18µM*,-10%,-2,-10,?,-5%,?,?,?
COc1ccc(C2CC2/C(C)=N/OC(=O)c2ccc(F)cc2)cc1 (stereo not given),5%,2%,-3%,-9%,9,39,·,·,·,·,·
